The results in this text go back to PubChem BioAssay (EPA / NIEHS).

Molecules are shown by their SMILES. Records with an inconclusive call do not appear. Activity calls are given as the source filed them. How the source made its calls, unless noted: active means hit-call score of the fitted dose curve at least 0.9, where 1 is the maximum; inactive means score below 0.9.

Assay [1] in a line: ATG_TAL_CIS: Attagene CIS-FACTORIAL HepG2 Assay for human TAL Basal Promoter (AID 2282966).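 Further: background control endpoint measuring basal TAL promoter reporter mRNA not a specific factor.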 The settings on record: HepG2 Attagene cis-factorial TAL promoter reporter; actives raise or lower the signal. The method in brief:
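HepG2, transient MRTU transfection, 24 h compound exposure; RNA → oligo(dT) RT → PCR → 6-FAM primer extension → HpaI digest → CE fluorescence. Bidirectional curve fit vs DMSO. Background-control readout.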

Assay [2] is described as follows: ATG_TGFb_CIS: Attagene CIS-FACTORIAL HepG2 Assay for human Transforming Growth Factor (TGF) (AID 2282967). To be noted: HepG2 Attagene CIS TGFb reporter, mRNA transcription; actives raise or lower the signal. The method in brief:
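Endogenous TGFB1-linked transcription factor activity read as reporter mRNA via RT-PCR and capillary electrophoresis, 24 h after dosing transiently transfected HepG2 cells. Gain or loss of signal fitted relative to DMSO.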

Assay [3] is described as follows: ATG_VDRE_CIS: Attagene CIS-FACTORIAL HepG2 Assay for human Vitamin D Receptor Element (VDRE) (AID 2282968). To be noted: HepG2 VDRE cis-reporter transcription, actives raise or lower the signal. The essentials:
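Readout is VDRE-driven reporter mRNA reflecting endogenous factor activity in human HepG2 cells, sampled 24 h post-dose. Quantification used labelled RT-PCR products separated by capillary electrophoresis; bidirectional analysis relative to DMSO.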

The target of assay [4] is Nuclear receptor subfamily 1 group I member 3 (Homo sapiens) (UniProt Q14994). As to the kind of experiment: ATG_CAR_TRANS: Attagene TRANS-FACTORIAL HepG2 Assay for human Constitutive Androstane Receptor (CAR) (AID 2282969; active means hit-call score of the fitted dose curve at least 0.9, where 1 is the maximum;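 further: activators raise reporter mRNA above DMSO so AC50 marks induction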). To be noted: HepG2 Attagene TRANS-FACTORIAL CAR reporter. The method in brief: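 Signal is reporter mRNA induction relative to DMSO, measured 24 h after dosing by RT-PCR with fluorescent primer extension and capillary electrophoresis. Human HepG2 liver cells carried transiently transfected chimeric NR-Gal4/GAL4-UAS reporter constructs.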
Sequence of Nuclear receptor subfamily 1 group I member 3 (Homo sapiens) (Q14994 whole entry, looked up, the tested form may be a part): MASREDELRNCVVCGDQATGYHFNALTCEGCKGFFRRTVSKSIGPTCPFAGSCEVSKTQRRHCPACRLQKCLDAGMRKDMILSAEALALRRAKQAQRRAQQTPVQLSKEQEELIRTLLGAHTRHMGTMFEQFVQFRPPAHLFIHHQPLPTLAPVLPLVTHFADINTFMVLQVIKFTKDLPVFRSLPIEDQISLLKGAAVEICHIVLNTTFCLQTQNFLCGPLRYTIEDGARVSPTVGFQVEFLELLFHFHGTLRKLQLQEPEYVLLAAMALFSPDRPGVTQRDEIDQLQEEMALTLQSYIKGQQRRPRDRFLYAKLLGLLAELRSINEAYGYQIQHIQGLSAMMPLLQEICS

Assay [5] deals with X-box-binding protein 1 (Homo sapiens) (UniProt P17861). The assay is described as follows: ATG_Xbp1_CIS: Attagene CIS-FACTORIAL HepG2 Assay for human X-box Binding Protein 1 (XBP1) (AID 2282972). To be noted: HepG2 XBP1 cis-element reporter, Attagene multiplex; actives raise or lower the signal. The essentials:
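Reporter transcripts were quantified by RT-PCR with fluorescent primer extension and capillary electrophoresis after 24 h chemical exposure. Cells: transiently transfected HepG2 carrying cis-regulated reporter constructs; data fitted bidirectionally relative to DMSO.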

Assay [6] in a line: ATG_M_06_TRANS: Attagene TRANS-FACTORIAL HepG2 Assay for M06 Transcription Factor (Internal Marker) (AID 2282983; active means hit-call score of the fitted dose curve at least 0.9, where 1 is the maximum). To be noted: HepG2 Attagene TRANS M06 internal marker reporter. The method in brief: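 Read-out: fluorescent reporter cDNA fragments resolved by capillary electrophoresis after RT-PCR and HpaI cut. Source cells were HepG2 carrying transfected multi-reporter GAL4 constructs, dosed 24 h. Increase over DMSO control analysed.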

For assay [7], the target named is Nuclear receptor subfamily 4 group A member 2 (Homo sapiens) (UniProt P43354). As to the kind of experiment: ATG_NURR1_TRANS: Attagene TRANS-FACTORIAL HepG2 Assay for human Nuclear Receptor Related Protein 1 (NURR1) (AID 2282985; active means hit-call score of the fitted dose curve at least 0.9, where 1 is the maximum). The settings on record: HepG2 Attagene TRANS reporter, mRNA readout. The method in brief: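 Reporter transcript induction, measured by RT-PCR with fluorescent labelling, HpaI digestion and capillary electrophoresis, after 24 hr dosing of human HepG2 cells transiently expressing an exogenous NR-Gal4 fusion with GAL4-UAS-driven reporters; DMSO as baseline.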
Sequence of Nuclear receptor subfamily 4 group A member 2 (Homo sapiens) (P43354 whole entry, looked up, the tested form may be a part): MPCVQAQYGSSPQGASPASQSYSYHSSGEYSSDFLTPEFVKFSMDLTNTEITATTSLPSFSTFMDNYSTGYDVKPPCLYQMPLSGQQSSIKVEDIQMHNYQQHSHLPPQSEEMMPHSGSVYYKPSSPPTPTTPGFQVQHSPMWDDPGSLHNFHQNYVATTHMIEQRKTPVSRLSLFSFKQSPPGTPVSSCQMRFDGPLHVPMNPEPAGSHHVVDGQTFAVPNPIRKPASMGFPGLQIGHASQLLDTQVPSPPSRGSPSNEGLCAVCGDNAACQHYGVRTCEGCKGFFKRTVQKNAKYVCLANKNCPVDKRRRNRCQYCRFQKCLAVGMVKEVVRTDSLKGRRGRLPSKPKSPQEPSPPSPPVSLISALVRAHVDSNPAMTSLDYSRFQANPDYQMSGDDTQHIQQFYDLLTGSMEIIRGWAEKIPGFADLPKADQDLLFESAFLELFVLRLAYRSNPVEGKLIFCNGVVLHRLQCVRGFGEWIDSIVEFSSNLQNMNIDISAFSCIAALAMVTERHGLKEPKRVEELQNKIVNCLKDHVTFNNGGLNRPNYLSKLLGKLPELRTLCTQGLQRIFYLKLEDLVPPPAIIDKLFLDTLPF

Assay [8] deals with Transcriptional activator Myb (Homo sapiens) (UniProt P10242). The assay is described as follows: ATG_Myb_CIS: Attagene CIS-FACTORIAL HepG2 Assay for human Myeloblastosis (Myb) Proto-Oncogene Transcription Factor (AID 2282986). To be noted: HepG2 Attagene CIS-FACTORIAL Myb reporter transcription; actives raise or lower the signal. The essentials:
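Transiently transfected HepG2 cells carrying a multiplexed cis-promoter reporter set report endogenous Myb activity after 24 h compound exposure. Reporter mRNA is read by RT-PCR with capillary electrophoresis of fluorescent products, fitted bidirectionally against DMSO.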

Assay [9] has as its target Nuclear respiratory factor 1 (Homo sapiens) (UniProt Q16656). The assay is described as follows: ATG_NRF1_CIS: Attagene CIS-FACTORIAL HepG2 Assay for human Nuclear Respiratory Factor 1 (NRF1) Orphan Gene (AID 2282987). The settings on record: HepG2 NRF1 cis-element reporter, Attagene multiplex; actives raise or lower the signal. The method in brief: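 HepG2 cells transiently transfected with multiple cis-regulated reporter units, exposed 24 h. Reporter mRNAs measured by RT-PCR, fluorescent labelling, HpaI digestion and capillary electrophoresis; bidirectional fitting against DMSO.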

The nature of assay [10]: ATG_NFI_CIS: Attagene CIS-FACTORIAL HepG2 Assay for human Nuclear Factor I (NFI) (AID 2282989). To be noted: HepG2 cis-regulatory reporter, NFI response element transcription; actives raise or lower the signal. The essentials:
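Reporter transcripts were measured by RT-PCR with fluorescent primer extension and capillary electrophoresis 24 h post-treatment. HepG2 cells carried transiently transfected cis-regulated reporter constructs reporting endogenous factor activity; gain or loss fitted against DMSO baseline.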

Assay [11] is described as follows: ATG_GAL4_TRANS: Attagene TRANS-FACTORIAL HepG2 Assay for GAL4 (Internal Marker) (AID 2282976; active means hit-call score of the fitted dose curve at least 0.9, where 1 is the maximum). To be noted: HepG2 Attagene TRANS GAL4 internal marker reporter. The method in brief:
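RT-PCR/capillary electrophoresis readout of reporter mRNA. HepG2, transient MRTU transfection (GAL4-UAS reporters), 24 h compound exposure. Background-control endpoint, positive direction vs DMSO baseline.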

In assay [12] the target is Glucocorticoid receptor (Homo sapiens) (UniProt P04150). As to the kind of experiment: ATG_GR_TRANS: Attagene TRANS-FACTORIAL HepG2 Assay for human Glucocorticoid Receptor (GR) (AID 2282978; active means hit-call score of the fitted dose curve at least 0.9, where 1 is the maximum;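 further: activators score as hits since higher reporter transcript over DMSO is fitted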). To be noted: HepG2 Attagene TRANS GR reporter, mRNA transcription. The method in brief: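 HepG2 cells transiently transfected with GAL4-UAS reporter units and exogenous GR-Gal4 chimera, dosed 24 h. Reporter mRNA by RT-PCR, FAM labeling, HpaI digest and capillary electrophoresis; gain-of-signal fit versus DMSO.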
Sequence of Glucocorticoid receptor (Homo sapiens) (P04150 whole entry, looked up, the tested form may be a part): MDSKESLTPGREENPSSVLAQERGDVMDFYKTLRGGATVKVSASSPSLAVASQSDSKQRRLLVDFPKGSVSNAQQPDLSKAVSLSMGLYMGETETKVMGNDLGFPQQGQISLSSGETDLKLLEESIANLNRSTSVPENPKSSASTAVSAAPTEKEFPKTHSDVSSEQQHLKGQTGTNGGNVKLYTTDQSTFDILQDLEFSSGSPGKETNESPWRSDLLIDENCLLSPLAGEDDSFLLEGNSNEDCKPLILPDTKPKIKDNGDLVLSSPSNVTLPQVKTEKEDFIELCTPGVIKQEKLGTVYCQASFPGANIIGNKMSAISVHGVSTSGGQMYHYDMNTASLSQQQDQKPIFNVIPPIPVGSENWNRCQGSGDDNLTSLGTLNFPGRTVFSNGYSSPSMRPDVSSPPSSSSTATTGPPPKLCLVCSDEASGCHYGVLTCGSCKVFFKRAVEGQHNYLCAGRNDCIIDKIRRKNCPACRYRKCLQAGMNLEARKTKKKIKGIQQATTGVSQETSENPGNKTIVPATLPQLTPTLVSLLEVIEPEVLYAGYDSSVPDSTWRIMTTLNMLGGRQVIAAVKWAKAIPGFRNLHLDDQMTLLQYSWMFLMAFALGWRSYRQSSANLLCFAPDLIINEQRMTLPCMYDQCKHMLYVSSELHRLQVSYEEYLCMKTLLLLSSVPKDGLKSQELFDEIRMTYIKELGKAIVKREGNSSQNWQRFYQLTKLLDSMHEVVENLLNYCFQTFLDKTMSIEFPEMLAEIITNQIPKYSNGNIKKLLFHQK

In assay [13] the target is Bile acid receptor (Homo sapiens) (UniProt Q96RI1). The assay is described as follows: ATG_FXR_TRANS: Attagene TRANS-FACTORIAL HepG2 Assay for Farnesoid X Receptor (FXR) (AID 2282979; active means hit-call score of the fitted dose curve at least 0.9, where 1 is the maximum;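 further: hits raise reporter mRNA above DMSO so AC50 marks FXR activation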). The settings on record: HepG2 Attagene TRANS FXR-GAL4 reporter transcription. The essentials: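 Read-out: fluorescent reporter transcripts quantified by capillary electrophoresis after RT-PCR of total RNA. Source cells were HepG2 transiently carrying chimeric NR-GAL4 plus GAL4-UAS reporter units, dosed 24 h. Activity fitted upward relative to DMSO baseline.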
Sequence of Bile acid receptor (Homo sapiens) (Q96RI1 whole entry, looked up, the tested form may be a part): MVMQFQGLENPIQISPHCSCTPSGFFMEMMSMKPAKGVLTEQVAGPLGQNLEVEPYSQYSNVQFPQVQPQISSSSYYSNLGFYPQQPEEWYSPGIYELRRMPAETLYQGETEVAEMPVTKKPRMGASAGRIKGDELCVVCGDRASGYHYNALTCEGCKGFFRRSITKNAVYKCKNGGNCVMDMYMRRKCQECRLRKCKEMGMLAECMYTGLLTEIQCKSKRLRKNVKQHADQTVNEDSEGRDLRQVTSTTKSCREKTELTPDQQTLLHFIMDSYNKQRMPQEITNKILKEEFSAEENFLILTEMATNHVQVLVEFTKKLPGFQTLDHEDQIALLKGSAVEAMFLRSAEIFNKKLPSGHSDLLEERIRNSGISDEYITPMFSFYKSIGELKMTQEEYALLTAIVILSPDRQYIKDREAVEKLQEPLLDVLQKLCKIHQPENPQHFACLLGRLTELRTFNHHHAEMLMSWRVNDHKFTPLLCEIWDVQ

The nature of assay [14]: ATG_M_32_TRANS: Attagene TRANS-FACTORIAL HepG2 Assay for M32 Transcription Factor (Internal Marker) (AID 2282984; active means hit-call score of the fitted dose curve at least 0.9, where 1 is the maximum;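 further: transcript level of a background control reporter unit measured by RT-PCR and capillary electrophoresis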). The settings on record: HepG2 Attagene TRANS M32 internal marker reporter. The essentials: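 Internal background reporter in transfected HepG2: after 24 h chemical exposure, RNA reverse-transcribed, reporter cDNA amplified, fluorescently labelled and HpaI-cut, then sized by capillary electrophoresis. Gain of signal fitted against DMSO control.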

Assay [15] is described as follows: ATG_M_19_TRANS: Attagene TRANS-FACTORIAL HepG2 Assay for M19 Transcription Factor (Internal Marker) (AID 2282974; active means hit-call score of the fitted dose curve at least 0.9, where 1 is the maximum). To be noted: HepG2 Attagene TRANS-FACTORIAL M19 internal marker reporter. The essentials:
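HepG2 transiently transfected with GAL4-UAS multiplex reporter constructs, exposed 24 h; reporter RNA quantified by RT-PCR, 6-FAM labeling, HpaI digestion and capillary electrophoresis; internal background marker fitted upward versus DMSO.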

Assay [16] addresses Hepatocyte nuclear factor 4-alpha (Homo sapiens) (UniProt P41235). The assay is described as follows: ATG_HNF4a_TRANS: Attagene TRANS-FACTORIAL HepG2 Assay for human Hepatocyte Nuclear Factor 4 alpha (HNF4a) (AID 2282982; active means hit-call score of the fitted dose curve at least 0.9, where 1 is the maximum). To be noted: HepG2 HNF4a transactivation reporter, mRNA readout. The method in brief:
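Activity of an exogenous HNF4a–Gal4 fusion scored as induced GAL4-UAS reporter transcripts after 24 h chemical exposure of transfected human HepG2 cells. Read-out via RT-PCR with 6-FAM labelling and capillary electrophoresis; rise over DMSO baseline.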

In assay [17] the target is Steroid hormone receptor ERR1 (Homo sapiens) (UniProt P11474). As to the kind of experiment: ATG_ERRa_TRANS: Attagene TRANS-FACTORIAL HepG2 Assay for human Estrogen-Related Receptor alpha (ERRa) (AID 2282971; active means hit-call score of the fitted dose curve at least 0.9, where 1 is the maximum). To be noted: HepG2 Attagene TRANS reporter, ERRa transactivation. The method in brief: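 Transfected HepG2, 24 h dosing, ERRa-Gal4 chimera driving GAL4-UAS reporter. Readout: reporter mRNA via RT-PCR plus capillary electrophoresis (fluorescence). Positive direction vs DMSO control.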
Sequence of Steroid hormone receptor ERR1 (Homo sapiens) (P11474 whole entry, looked up, the tested form may be a part): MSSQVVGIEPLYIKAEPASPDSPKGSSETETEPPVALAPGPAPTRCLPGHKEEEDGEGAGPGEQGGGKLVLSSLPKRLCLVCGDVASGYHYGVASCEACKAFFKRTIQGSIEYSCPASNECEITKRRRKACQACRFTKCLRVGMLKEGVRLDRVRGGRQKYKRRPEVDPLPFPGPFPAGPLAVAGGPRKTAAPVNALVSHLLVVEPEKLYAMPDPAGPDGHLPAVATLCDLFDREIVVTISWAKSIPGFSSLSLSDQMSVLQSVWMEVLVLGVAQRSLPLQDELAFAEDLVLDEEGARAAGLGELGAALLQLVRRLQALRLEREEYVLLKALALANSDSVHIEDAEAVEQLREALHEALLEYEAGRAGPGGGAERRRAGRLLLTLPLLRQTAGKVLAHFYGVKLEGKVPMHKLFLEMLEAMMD

Assay [18] has as its target Estrogen-related receptor gamma (Homo sapiens) (UniProt P62508). As to the kind of experiment: ATG_ERRg_TRANS: Attagene TRANS-FACTORIAL HepG2 Assay for human Estrogen-Related Receptor gamma (ERRg) (AID 2282977; active means hit-call score of the fitted dose curve at least 0.9, where 1 is the maximum;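 further: hits increase reporter signal over DMSO so potencies reflect activators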). The settings on record: HepG2 Attagene TRANS reporter, ERRg transactivation. The method in brief: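 Exogenous NR-Gal4 chimera activity measured as reporter transcript induction after 24 h in transiently transfected HepG2 cells. RNA reverse-transcribed, PCR-amplified, 6-FAM-labelled and resolved by capillary electrophoresis; increase over DMSO baseline.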

The target in assay [19] is Oxysterols receptor LXR-alpha (Homo sapiens) (UniProt Q13133). As to the kind of experiment: ATG_LXRa_TRANS: Attagene TRANS-FACTORIAL HepG2 Assay for human Liver X Receptor alpha (LXRa) (AID 2282980; active means hit-call score of the fitted dose curve at least 0.9, where 1 is the maximum). To be noted: HepG2 Attagene TRANS reporter, LXRa transactivation. The essentials: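 Read-out: reporter transcript levels by RT-PCR plus capillary electrophoresis, fluorescence intensity. Transiently transfected HepG2, exogenous NR-GAL4 chimera, GAL4-UAS reporters; 24 h compound exposure. Activity = increase over DMSO negative control.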
Sequence of Oxysterols receptor LXR-alpha (Homo sapiens) (Q13133 whole entry, looked up, the tested form may be a part): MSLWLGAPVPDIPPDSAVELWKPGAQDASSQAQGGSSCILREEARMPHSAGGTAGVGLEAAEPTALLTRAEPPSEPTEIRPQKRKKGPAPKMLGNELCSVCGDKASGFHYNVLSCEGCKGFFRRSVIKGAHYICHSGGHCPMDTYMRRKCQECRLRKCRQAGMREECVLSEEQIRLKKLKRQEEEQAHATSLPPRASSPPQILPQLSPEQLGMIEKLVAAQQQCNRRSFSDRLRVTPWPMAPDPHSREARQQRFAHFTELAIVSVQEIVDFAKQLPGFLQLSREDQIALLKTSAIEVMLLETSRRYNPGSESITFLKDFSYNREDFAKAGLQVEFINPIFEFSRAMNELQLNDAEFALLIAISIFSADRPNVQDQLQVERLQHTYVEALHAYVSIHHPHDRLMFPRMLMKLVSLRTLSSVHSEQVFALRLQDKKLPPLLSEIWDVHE

Sequence of X-box-binding protein 1 (Homo sapiens) (P17861 whole entry, looked up): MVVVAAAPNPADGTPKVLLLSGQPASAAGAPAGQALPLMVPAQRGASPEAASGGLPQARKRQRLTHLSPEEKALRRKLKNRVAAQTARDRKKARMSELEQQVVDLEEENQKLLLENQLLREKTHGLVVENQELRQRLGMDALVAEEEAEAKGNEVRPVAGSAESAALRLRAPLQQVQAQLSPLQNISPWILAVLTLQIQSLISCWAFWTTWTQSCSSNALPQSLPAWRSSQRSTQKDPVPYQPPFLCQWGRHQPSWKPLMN
Sequence of Nuclear respiratory factor 1 (Homo sapiens) (Q16656 whole entry, looked up): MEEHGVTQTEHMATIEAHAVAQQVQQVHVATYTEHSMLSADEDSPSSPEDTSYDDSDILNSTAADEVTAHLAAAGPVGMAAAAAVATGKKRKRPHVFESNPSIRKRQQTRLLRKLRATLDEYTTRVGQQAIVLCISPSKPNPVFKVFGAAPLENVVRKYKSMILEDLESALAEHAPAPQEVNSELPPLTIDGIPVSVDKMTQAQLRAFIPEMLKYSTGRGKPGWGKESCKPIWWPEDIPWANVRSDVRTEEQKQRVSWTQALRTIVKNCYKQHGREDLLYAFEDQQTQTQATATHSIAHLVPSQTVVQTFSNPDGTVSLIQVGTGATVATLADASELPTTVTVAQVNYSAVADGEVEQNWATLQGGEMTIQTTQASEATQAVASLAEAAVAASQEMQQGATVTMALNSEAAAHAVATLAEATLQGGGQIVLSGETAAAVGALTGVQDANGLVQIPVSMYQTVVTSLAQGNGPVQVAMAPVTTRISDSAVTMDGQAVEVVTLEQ
Sequence of Hepatocyte nuclear factor 4-alpha (Homo sapiens) (P41235 whole entry, looked up, the tested form may be a part): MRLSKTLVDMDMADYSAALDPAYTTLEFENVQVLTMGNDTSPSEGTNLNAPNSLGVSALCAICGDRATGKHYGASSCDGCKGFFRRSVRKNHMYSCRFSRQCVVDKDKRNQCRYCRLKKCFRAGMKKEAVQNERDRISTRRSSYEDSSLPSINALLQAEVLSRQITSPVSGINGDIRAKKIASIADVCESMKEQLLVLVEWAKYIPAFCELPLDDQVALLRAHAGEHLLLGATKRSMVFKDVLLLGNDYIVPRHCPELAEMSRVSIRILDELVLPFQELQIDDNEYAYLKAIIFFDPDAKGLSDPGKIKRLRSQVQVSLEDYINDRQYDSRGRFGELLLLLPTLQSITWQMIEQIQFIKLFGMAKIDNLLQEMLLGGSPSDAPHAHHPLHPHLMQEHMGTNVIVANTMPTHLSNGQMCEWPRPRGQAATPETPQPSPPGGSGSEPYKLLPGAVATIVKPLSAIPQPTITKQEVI
Sequence of Transcriptional activator Myb (Homo sapiens) (P10242 whole entry, looked up): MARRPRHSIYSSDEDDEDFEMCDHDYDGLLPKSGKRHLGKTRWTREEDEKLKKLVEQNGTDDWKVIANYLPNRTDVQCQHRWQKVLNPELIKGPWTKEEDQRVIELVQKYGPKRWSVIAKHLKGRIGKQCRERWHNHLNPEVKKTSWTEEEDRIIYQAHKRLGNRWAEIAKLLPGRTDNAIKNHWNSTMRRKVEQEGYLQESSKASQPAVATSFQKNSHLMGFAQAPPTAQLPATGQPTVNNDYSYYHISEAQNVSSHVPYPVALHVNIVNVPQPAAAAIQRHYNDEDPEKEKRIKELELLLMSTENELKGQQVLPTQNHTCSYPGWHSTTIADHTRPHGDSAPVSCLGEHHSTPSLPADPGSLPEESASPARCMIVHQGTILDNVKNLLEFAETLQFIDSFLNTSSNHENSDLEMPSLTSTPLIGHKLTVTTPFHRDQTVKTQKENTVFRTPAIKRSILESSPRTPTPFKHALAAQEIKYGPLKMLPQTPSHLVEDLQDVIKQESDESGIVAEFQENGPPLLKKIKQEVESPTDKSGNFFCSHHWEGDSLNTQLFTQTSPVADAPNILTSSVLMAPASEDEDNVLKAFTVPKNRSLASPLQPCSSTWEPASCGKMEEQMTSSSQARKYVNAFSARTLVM

Consider `Cc1cccc(Nc2ccccc2)c1`, for which the compound was called inactive in [1], in assay [2], in assay [4], in assay [6], in [7] and in assay [9]. The call in [10] was inactive. The AC50 in assay [3] was 58.2 µM (active); in assay [5], 133 µM (active); in [8] it was 170 µM (active).

With `CCCCN(CCCC)C(=O)N(CCCC)CCCC`, the AC50 in assay [1] was 50.2 µM (active); in [2], 59.6 µM (active); in assay [3], 7.92 µM (active); in [13], 15.6 µM (active); in [7], 42.9 µM (active); in [9], 40.2 µM (active). Also, the AC50 in assay [10] was 60.3 µM (active). Besides, the compound was classed as inactive in assay [4], in [5], in [11], in [12], in assay [6] and in assay [14]. In addition, the compound was classed as inactive in assay [8].

`CC(C)OCCO`: the compound was called inactive in [1], in [2], in assay [3], in assay [4], in assay [5] and in assay [6]. For the same compound, the call in [7], in assay [8], in assay [9] and in assay [10] was inactive.

Take `CCN(CC)C(=O)N(CC)CC`: the compound was classed as inactive in assay [1], in assay [2], in assay [3], in [4], in assay [13] and in assay [6]. Moreover, the result in [14], in assay [8], in assay [9] and in [10] was inactive.

`COc1ccc(N)c([N+](=O)[O-])c1`: the compound was classed as inactive in assay [1], in [2], in assay [3], in assay [4], in assay [15] and in [12]. In addition, the outcome in assay [6], in [7], in [8], in assay [9] and in assay [10] was inactive.

`CC(C)=CCCC(C)CCOC=O` (stereo not drawn): the call in [1], in assay [2], in assay [3], in [4], in [5] and in assay [13] was inactive. The result in assay [16], in [6], in assay [7], in [8], in assay [9] and in assay [10] was inactive.

For `FC(F)(F)COCC(F)(F)F`, the result in assay [1], in assay [2], in assay [3], in assay [17], in assay [5] and in [15] was inactive. The compound was called inactive in assay [12], in [13], in assay [6], in assay [14], in assay [8] and in assay [9]. Also, the call in [10] was inactive.

On to `CN(C)c1ccncc1`, for which the call in assay [1], in [2], in assay [3], in [17], in assay [5] and in [15] was inactive. Besides, the result in assay [18], in [19], in assay [16], in [8], in assay [9] and in assay [10] was inactive.

As for `C=CCN(CC=C)CC=C`, the compound was classed as inactive in [1], in assay [2], in [3], in assay [4], in assay [5] and in assay [11]. Further, the call in assay [12], in assay [16], in assay [6], in [8], in assay [9] and in assay [10] was inactive.

Regarding `CCN(CCN)c1cccc(C)c1`, the result in assay [1], in assay [2], in assay [4], in [18], in assay [19] and in assay [16] was inactive. The outcome in assay [6], in assay [14], in [7], in assay [8], in [9] and in [10] was inactive. In assay [3], the AC50 was 72.4 µM (active).

As to `CCCCCCCCN1CCCC1=O`, the outcome in [1], in assay [2], in [3], in assay [4], in [5] and in [12] was inactive. Besides, the outcome in assay [13], in [6], in assay [8], in [9] and in assay [10] was inactive.
